# HCMV inh: qHTS Assay for inhibitors of the human cytomegalovirus (HCMV) | HFF cells, HCMV-luciferase reporter, 72 h; hits give low values | activity change, negative = inhibition, % at 57.5 µM | actives 4.5% (n = 410,000); in the data active = activity change below about -60%; inconclusive = no clear call, values can overlap the other calls; inactive = above about -39%
#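 Two compound doses tested in HFFs infected with HCMV-luciferase, MOI 1 PFU/cell, 72 h at 37C. Lysate luminescence read with OneGlo; data normalized against buffer-only and 10uM Salinomycin inhibitor controls.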
# FMDV inh: High Throughput Screening for Foot and Mouth Disease Virus Antivirals; Potency, µM (doses to about 57.9 µM), for inactives: at the top dose activity change, negative = inhibition, usual class: inhibitors; actives 1.2% (n = 410,000); FMDV antiviral cell-based qHTS; calls by dose curve; tested in HEK293T cells; also: read-out not given here; potency is read from the fitted curve at half-maximal effect; nearly all actives have a fitted effect of over 45% in size
# Vaccinia Venus: qHTS for Stage-Specific Inhibitors of Vaccinia Orthopoxvirus: Venus Reporter Primary qHTS | Vaccinia virus Venus reporter expression, fluorescence | Potency, µM (highest dose often 36.5 µM), for the others: top-dose activity change, negative = inhibition, hits mostly inhibitors | actives 0.46% (n = 330,000) | AID 720580, 2013; calls by dose curve; tested in A549 cells; also: potency is read from the fitted curve at half-maximal effect; nearly all actives have a fitted effect of over 30% in size
# Marburg entry inh: qHTS for inhibitors of binding or entry into cells for Marburg Virus | Marburg virus pseudotyped entry inhibition, cell reporter | Potency, µM (series often up to 37.8 µM), inactives show at the highest dose activity change, negative = inhibition, actives largely listed as inhibitors | actives 1.8% (n = 300,000) | AID 540276, 2011; calls by dose curve; tested in HEK293 cells; also: potency is read from the fitted curve at half-maximal effect
# VACV mCherry inh: qHTS for Stage-Specific Inhibitors of Vaccinia Orthopoxvirus: mCherry Reporter Primary qHTS; Vaccinia virus mCherry reporter infection, fluorescence; Potency, µM (series often up to 36.5 µM), for inactives: at the highest dose activity change, negative = inhibition, most hits filed as inhibitors; actives 0.63% (n = 310,000); AID 720579, 2013; calls by dose curve; tested in A549 cells; also: potency is read from the fitted curve at half-maximal effect; nearly all actives have a fitted effect of over 35% in size
# Lassa entry inh: qHTS for Inhibitors of binding or entry into cells for Lassa Virus; Potency, µM (doses to about 37.9 µM), for the others: at the top dose activity change, negative = inhibition, most hits filed as inhibitors; AID 540256, 2011; actives 1.2% (n = 300,000); Lassa virus pseudotype entry inhibition, cell reporter; calls by dose curve; tested in HEK293 cells; also: potency is read from the fitted curve at half-maximal effect; nearly all actives have a fitted effect of over 50% in size
# * marks the source's active call; other numbers are inactive results; i = inactive; ? = inconclusive; · = no result shown; + = active, no number; ! = repeats disagree; [ ] = remark or other dose. Most compounds without a hit are left out; they make up all but 6.5% or so of the library. % is scaled to controls: 0 for no effect and ±100 for the full control effect.
SMILES,HCMV inh,FMDV inh,Vaccinia Venus,Marburg entry inh,VACV mCherry inh,Lassa entry inh
COc1ccc(CN(CCC(c2ccc(F)cc2)C2CCOC(C)(C)C2)C(=O)c2ccco2)cc1 (configuration not stated),-4.4,?,-13.5%,7.94µM*!,-14.6%,?
CC(=O)N1CCOc2ccc(S(=O)(=O)N3CCC(C(=O)Nc4cc(C)ccc4C)CC3)cc21,-63.9*,-16.9%,-3.1%,-0.9%[46.1 µM],-14.9%,16.6%[46.1 µM]
CCN(CC)S(=O)(=O)c1ccc(NC(=O)COc2c(OC)cccc2OC)cc1,-6.6,31.6µM*,·,-18.3%,·,-23.6%
Cc1cccc(Cc2c(C)nc3nc(SCc4ccccc4C)nn3c2C)c1,22.0,-9.2%,-11.1%,·,i,2.9%[46.1 µM]
Cc1cccc(N(C)C(=O)CCS(=O)(=O)c2cccc3nonc23)c1,-65.8*,-6.3%,-11.3%,3.9%,-13.3%,10.2%
CCOC(=O)c1ccc(NC(=O)c2nc[nH]c2C(=O)N[C@@H](Cc2ccccc2)C(=O)OC(C)(C)C)cc1,10.9,?,?,-1.4%,12.6µM*,·
CN(C)S(=O)(=O)c1cccc(N=c2scc(-c3ccc4c(c3)NC(=O)CO4)n2CC2CCCO2)c1 (configuration not stated),?,28.2µM*,-20.4%,?,·,?
CC(C)C(=O)NC(c1ccco1)c1ccc2cccnc2c1O (configuration not stated),-101.8*,-18.5%,?,?,·,?
c1ccc2c(N3CCCCCC3)nc(CN3CCCCC3c3nccs3)nc2c1 (configuration not stated),·,-13.1%,-12.3%,·,?,·
O=C(N/N=C1\C[C@@H](O)[C@@H](O)[C@@H]2[C@@H]3C(=O)N(C[C@@H]4CCCO4)C(=O)[C@@H]3CC[C@@H]12)OCc1ccccc1,·,·,·,-4.7%[14.2 µM],·,·
COc1ccccc1OCc1nc(C#N)c(NCc2ccc(C)cc2)o1,2.0,-13.3%,7.7%,-22.6%[46.1 µM],-10.4%,-8.2%[46.1 µM]
CCCCCCC(O)(c1ccc(OC)cc1)C(CN1CCOCC1)c1ccccc1 (configuration not stated),-69.3*,-29.6%,-16.0%,?,-2.8%,?
CC(C)(C)c1ccc(C(=O)O/N=C(\N)c2ccccn2)cc1,-99.1*,0.1µM*,-13.1%,?,i,?
CC(NC(=S)Nc1cccc(C(F)(F)F)c1)C(C)(C)C (configuration not stated),?,?,-21.0%,?,-5.8%,10µM*
O=C(c1cc(-c2ccco2)on1)N1CCN(C(c2ccccc2)c2ccccc2)CC1,-103.6*,?,·,?,·,-17.0%
Cc1cc(SCc2ccc(C(F)(F)F)cc2)nc(=O)[nH]1,+,8.8%,·,·,·,·
CCOC(=O)Cc1c(C)nc2c(-c3cccc(Br)c3)cnn2c1C,-74.9*,-16.1%,-6.0%,26.9%,i,?
CCOC(=O)C(C)=NNC(C)=O,·,·,·,-17.1%[14.2 µM],·,·
Cc1oc(-c2ccccc2F)nc1CS(=O)(=O)CC(=O)N1CCN(c2ccccc2)CC1,-18.5,25.1µM*,?,-5.8%[46.1 µM],?,6.4%[46.1 µM]
O=C(CN1C(=O)/C(=C/c2ccccc2Cl)SC1=S)NC1C=CS(=O)(=O)C1 (configuration not stated),-64.4*,-11.9%,-3.9%,?,-9.0%,-16.1%[46.1 µM]
N#Cc1ccc2[nH]cc(C3c4cc(F)ccc4C=C(c4ccsc4)N3c3ccc(C#CCCO)cc3)c2c1 (configuration not stated),-0.8,-14.2%,-10.3%,·,-5.7%,·
CCN(CC)c1nn2c(=O)c(C(=O)NCCc3ccc(C)cc3)cnc2s1,-64.5*,?,-12.8%,·,-8.2%,?
COc1ccc(Nc2oc(-c3ccc(COc4ccccc4C)o3)nc2C#N)cc1,-6.6,?,-24.9%,-21.3%[46.1 µM],-26.4%,-4.1%[46.1 µM]
COc1ccc(/C=C/C(=O)c2ccccc2)cc1COc1ccccc1F,-8.2,20µM*,·,?,·,-29.1%
CCCCNC(=O)C1CCC(CNS(=O)(=O)c2ccc(Cl)cc2)CC1 (configuration not stated),-6.9,-1.5%,-2.7%,·,0.3%,24.8%[46.1 µM]
SMILES,HCMV inh,FMDV inh,Vaccinia Venus,Marburg entry inh,VACV mCherry inh,Lassa entry inh
COCCNC(=O)CCc1c(C)n(C)c2cc(-c3cc(OC)c(OC)c(OC)c3)nn2c1=O,-24.3,-2.3%,-4.9%,·,-8.6%,?
COC(=O)C(Cc1ccc(O)cc1)NS(=O)(=O)Cc1ccccc1 (configuration not stated),12.0,·,·,·,·,·
Cc1ncc(Cc2ccccc2)c(C2CCN(S(=O)(=O)C[C@]34CC[C@H](CC3=O)C4(C)C)CC2)n1,·,46.2%,-19.0%,·,-19.4%,·
COC(=O)CSC1=C(C#N)C(c2ccc(F)cc2)CC(=O)N1 (configuration not stated),33.3,-22.7%,-17.8%,·,-20.3%,·
Cc1ccc2c(CC(=O)N3CCN(c4cccc(Cl)c4)CC3)coc2c1,-1.6,-19.9%,-4.2%,?,-10.8%,?
CCN(CC)S(=O)(=O)c1ccc(C(=O)Nc2nnc(COC)o2)cc1,-63.5*,-16.8%,·,·,·,·
O=c1[nH]c(=O)n([C@H]2C[C@@H](O)[C@@H](CO)O2)cc1C=CBr,·,·,·,19.8%,·,0.0%
CCn1nc(C)cc1C(=O)NCC1Cc2cccc(-c3cccnc3)c2O1 (configuration not stated),·,-25.2%,-14.2%,·,-16.6%,·
CNC(=O)[C@@H]1C[C@H](Sc2nc3ccccc3[nH]2)CN1Cc1ccccc1C(F)(F)F,·,-9.0%,-22.1%,·,-24.7%,·
CCOc1ccccc1CNC(=O)c1ccc(Cn2c(SCc3ccccc3)nc3cccnc32)cc1,-18.1,3.9%,-15.0%,12.2%[46.1 µM],-8.1%,·
C=CC(=O)Nc1ccc(N(C)c2ccnc(Nc3ccc(N4CCN(C)CC4)cc3)n2)cc1,83.2,0.0%,7.94µM*,·,6.31µM*,·
CCOC(=S)SCC(=O)Nc1nc(C)c(C)s1,65.0,-1.2%,·,·,·,·
Cc1c(C(=O)O)oc2c1-c1nn(Cc3ccccc3Cl)cc1CC2,8.5,-23.5%,-8.7%,2.7%[46.1 µM],-11.4%,-8.7%[46.1 µM]
Cn1c(=O)n(C)c2cc([N+](=O)[O-])c(N3CCN(C(=O)c4ccccc4)CC3)cc21,-34.5,-13.5%,-2.7%,?,-14.4%,-15.3%
CC(CN1CCOCC1)OC(=O)Cc1ccc(Cl)cc1 (configuration not stated),6.6,4.4%,2.6%,-4.6%[46.1 µM],3.6%,-12.3%
CC(C)Oc1ccc(CNS(=O)(=O)c2ccc3c(c2)C(C)(C)C(=O)N3C)cc1,-6.5,4.2%,-4.7%,·,-16.0%,0.9%[46.1 µM]

# Source: PubChem (National Center for Advancing Translational Sciences (NCATS))
